Source: PubChem BioAssay AID463173 (ICCB-Longwood Screening Facility, Harvard Medical School, 2010)
Out of some 52,000 compounds screened, about 4,300 (8.3%) were called active. Cut-off read from the data, not from the text of the source: active = survival mostly below about 52% (no sharp cut-off); inactive = mostly above about 56%. What follows is part of a selection rich in actives, with near analogues and random picks from the rest.

System: DeltatarO mutant
Experiment: growth inhibition of S. aureus wild type versus tarO mutant, primary screen, teichoic acid synthesis inhibitors, RN4220, OD600 (AID 463173)
Settings: OD600, 18 h, stronger effect = lower value, screened at 18.75 µg/mL (by protocol)

Structure (SMILES) | survival
COc1cccc(CCNC(=O)Cn2c(-c3cccs3)cc3ccccc32)c1 | 70% (inactive)
Cc1ccc(-c2nnn(CCC(=O)NC(C)(C)C)n2)cc1 | 91% (inactive)
COc1cccc(-c2ccc3c(N)c(C(=O)c4ccc(Cl)cc4)sc3n2)c1 | 30% (active)
CCOc1ccc(C(=O)Nc2ccc3nc(SCc4ccccc4)sc3c2)cc1 | 91% (inactive)
CCN(CC)c1cc(C)c2cc(NC(=O)c3ccc(F)cc3Cl)ccc2n1 | 39% (active)
Cc1ccc(N2CCN(C(=O)c3cnn(-c4ccc(F)cc4F)c3C3CCN(C(=O)OC(C)(C)C)CC3)CC2)c(C)c1 | 91% (inactive)
Cc1ccc(Cl)cc1NC(=O)CC1Sc2ccccc2NC1=O (stereo not drawn) | 93% (inactive)
COC(=O)c1cc2sc(C)cc2n1Cc1nc(-c2ccc(C)cc2)oc1C | 109% (inactive)
Cc1ccc(C)c(Cn2nc(-c3cc(C)ccc3C)ccc2=O)c1 | 44% (inactive)
COc1ccc(Br)cc1C(=O)Nc1cccc2ccc(C)nc12 | 73% (inactive)
Cc1ccc2c(=O)cc(C(=O)Nc3cccc(Cl)c3C)oc2c1C | 54% (inactive)
Cc1ccccc1CSCCNC(=O)CN(c1ccccc1)S(=O)(=O)N(C)C | 52% (inactive)
CSc1ccc(CCNC(=O)Cn2ncc3c(=O)oc4ccc(C)cc4c32)cc1 | 89% (inactive)
COc1ccc(C2C=C(c3ccc(Cl)cc3)Nc3nc(-c4ccc(Cl)cc4)nn32)cc1 (stereo not drawn) | 38% (active)
Cc1ccc(CCNC(=O)c2ccc(NC(=O)N3CC(C)Sc4ccccc43)cc2)cc1 (stereo not drawn) | 73% (inactive)
COc1ccc(Nc2nc3ccccc3nc2NS(=O)(=O)c2ccc(C)cc2)c(OC)c1 | 63% (inactive)
COc1cccc(C(=O)CN2C3=NCCN3c3ccccc32)c1 | 106% (inactive)
CCOC(=O)CC(NC(=O)Cn1nnc(-c2ccccc2F)n1)c1ccccc1Cl (stereo not drawn) | 77% (inactive)
O=c1oc2ccccc2n1CCCOc1ccccc1Cl | 3% (active)
COc1ccc2cc(CNc3ccccc3)c(=O)n(CC(=O)Nc3ccc(C)cc3C)c2c1 | 0% (active)
Nc1nc(SCC(=O)Nc2cccc(C(F)(F)F)c2)n[nH]1 | 63% (inactive)
CC1CCCN(Cc2nc3c(c(=O)n(C)c(=O)n3C)n2Cc2ccc(Cl)cc2)C1 (stereo not drawn) | 90% (inactive)

Structure (SMILES) | survival
CCCCN(C)CCNC(=O)Cn1ncc2c([nH]c3ccccc32)c1=O | 8% (active)
CCCCOC(=O)CSc1nnc(-c2ccc(C)cc2)o1 | 12% (active)
Cc1ccc(NC(=O)c2oc3ccc(S(=O)(=O)N(C)C4CCCCC4)cc3c2C)cc1Cl | 95% (inactive)
O=C(c1ccccc1Cl)N(Cc1ccco1)c1ccccn1 | 55% (inactive)
CC1CCCCC1NC(=O)CSc1nncn1N (stereo not drawn) | 84% (inactive)
COc1ccccc1NC(=O)CSc1nc2ccccc2c(=O)n1CCC(=O)NC1CCCCC1 | 89% (inactive)
COc1ccccc1Nc1ncc(C(=O)Nc2ccc(OC)c(OC)c2)c2ccccc12 | 43% (active)
CCOc1ccccc1C(=O)Nc1ccccc1 | 65% (inactive)
Cc1nc2ccn(Cc3cccs3)c(=O)c2cc1C(=O)Nc1ccccc1 | 84% (inactive)
CCc1ccc(Nc2nn(-c3ccc(OC(F)(F)F)cc3)nc2C(C)=O)cc1 | 92% (inactive)
CC(C)CN(c1ccccc1)S(=O)(=O)c1nnc(NC(=O)c2ccco2)s1 | 31% (active)
CCOC(=O)c1c(Nc2ccc(O)cc2)nnc(-c2ccccc2)c1-c1ccccc1 | 95% (inactive)
CC1=C(C(=O)Nc2cccc(F)c2)C2(CCCCCC2)OC1=O | 70% (inactive)
CC(C)c1nn2c(=O)cc(COC(=O)c3ccccc3Cl)nc2s1 | 88% (inactive)
CCOC(=O)c1c(-c2ccc(C)cc2C)csc1NC(=O)c1ccccc1Cl | 47% (inactive)
CC(C)CCNC(=O)CN1C(=O)c2cccnc2Oc2ccccc21 | 85% (inactive)
O=C(CSc1ncn(-c2ccccc2)n1)NC1CCCCC1 | 61% (inactive)
Cc1cccc(N2CCN(C(=O)C3CCN(S(=O)(=O)c4cn(C)cn4)CC3)CC2)c1C | 92% (inactive)
Cc1ccc2cccc(NC(=O)C(C)Oc3ccc(Cl)cc3Cl)c2n1 (stereo not drawn) | -2% (active)
O=C(Nc1ccc(C(=O)OCc2cc(=O)n3c4c(sc3n2)CCCC4)cc1)c1ccc(F)cc1 | 101% (inactive)
Cc1ccc2oc(C(=O)Nc3c(C(=O)Nc4cccc(Cl)c4)oc4ccccc34)cc(=O)c2c1 | 67% (inactive)
CCCN(CCC)CC(O)Cn1cc(/C=C/C(=O)c2ccc(OC)cc2)c2ccccc21 (stereo not drawn) | 11% (active)

Structure (SMILES) | survival
CCOC(=O)COc1ccc([N+](=O)[O-])cc1-c1ccnc2cc(-c3ccc(Cl)cc3)nn12 | 89% (inactive)
CCCCN(C(=O)c1cccc(S(=O)(=O)N2CCCCC2)c1)C1CCS(=O)(=O)C1 (stereo not drawn) | 117% (inactive)
Cc1cc(NC(=O)N2CC=C(c3c[nH]c4ccccc34)CC2)ccc1Br | 81% (inactive)
CCC(=O)C1=C(c2ccc(OC)c(OC)c2)N(C(=O)CC)n2c(nnc2-c2ccc(C)cc2)S1 | 68% (inactive)
COc1cc(OC)c(NC(=O)C(NS(=O)(=O)c2cccc3nsnc23)c2ccccc2)cc1Cl (stereo not drawn) | 60% (inactive)
CCC(OC(=O)CN1C(=O)c2ccccc2C1=O)C(=O)NC1CCCC1 (stereo not drawn) | 83% (inactive)
COc1ccc(OC)c(CCNC(=O)c2cnn(-c3ccccc3)c2C2CCN(C(=O)OC(C)(C)C)CC2)c1 | 73% (inactive)
O=C1COc2ccccc2N1Cc1c(F)cccc1Cl | 79% (inactive)
CCOC(=O)C1=C(CN2CCN(c3ccccc3F)CC2)NC(=O)NC1c1ccc(OC)cc1 (stereo not drawn) | 70% (inactive)
CCCn1c(N2CCN(C(=O)Nc3ccc(OC)cc3)CC2)nc2ccccc21 | 104% (inactive)
Cc1ccc(NC(=O)Cn2cc(C(=O)C3CCCCC3)c3ccccc32)cc1 | 62% (inactive)
Cc1ccc(SCC(=O)Nc2cccc(-c3nc4cc(Cl)ccc4o3)c2C)cc1 | 60% (inactive)
CSc1cccc(NC(=O)Cn2ncn3c(cc4ccccc43)c2=O)c1 | 65% (inactive)
CCOc1ccc(C2c3c(-c4ccccc4O)n[nH]c3C(=O)N2Cc2cccnc2)cc1OC (stereo not drawn) | 90% (inactive)
O=C(Nc1ccccn1)c1cccs1 | 109% (inactive)
COc1cc(CNCCSc2nnnn2C)ccc1OCc1ccccc1 | 73% (inactive)
Cc1ccc(Cl)cc1NC(=O)CSc1nc2ccccc2c2nc(-c3ccccc3)nn12 | 113% (inactive)
Clc1ccc(CNc2cc(-c3ccccc3)nc3nncn23)cc1 | 50% (inactive)
Cc1c(Cl)cccc1NC(=O)CCOc1ccccc1 | 142% (inactive)
COc1ccc(-c2nc3cc(C)ccn3c2NC(=O)c2cccc(F)c2)cc1 | 53% (active)
O=C(NCCn1cc(SCc2ccc(F)cc2)c2ccccc21)c1c(F)cccc1F | 53% (active)
COc1cccc(OC)c1C(=O)Nc1ccc2c(c1)N(C(C)=O)CCC2 | 78% (inactive)

Structure (SMILES) | survival
O=S(=O)(c1ccc(Br)cc1)c1nc(-c2cccs2)oc1SCc1ccccc1F | 66% (inactive)
Nc1ncc(S(=O)(=O)NCc2cccc(Cl)c2)cn1 | 74% (inactive)
CN1C(=O)N(C)C2(CC1(C)C)CC(C)(C)N(C)C(=O)N2C | 102% (inactive)
COc1ccccc1C(=O)Nc1ccc2nc(N3CCC(C)CC3)cc(C)c2c1 | 3% (active)
COc1ccc(Br)cc1C1Sc2ccccc2NC2=C1C(=O)c1ccccc12 (stereo not drawn) | 31% (active)
COc1ccc(-c2nn(C)c3sc(C(=O)N4CCN(c5cccc(Cl)c5)CC4)cc23)cc1OC | 54% (active)
O=C(CSc1nc2ccccc2nc1Cc1ccccc1)Nc1ccc2c(c1)OCO2 | 75% (inactive)
Cc1ccc(NC(=O)C2CCN(c3nn4c(=O)cc(C)nc4s3)CC2)cc1 | 104% (inactive)
COc1ccc(C(=O)N2CCC(C(=O)Nc3ccc(Cl)cc3)CC2)cc1 | 127% (inactive)
Nc1ccc(Cc2nc3ccccc3[nH]2)cc1 | 86% (inactive)
O=c1c2ccccc2n(Cc2ccccc2F)c(=O)n1-c1cccc(F)c1 | 68% (inactive)
COc1ccccc1N1CCN(C(=O)C2CCN(S(=O)(=O)c3cn(C)cn3)CC2)CC1 | 46% (active)
Cc1ccc(C)c(NC(=O)CSc2nc3ccccc3nc2N2CCOCC2)c1 | 85% (inactive)
CCC(C)NC(=O)c1nn(-c2ccc(C)cc2)nc1CO (stereo not drawn) | 94% (inactive)
Cc1c(NS(=O)(=O)c2cccc(C(=O)O)c2)c(=O)n(-c2ccccc2)n1C | 67% (inactive)
O=c1oc2ccccc2c(N2CCN(c3ccccc3F)CC2)c1CN1CCCC1 | 89% (inactive)
Cc1ccc(Nc2c(-c3ccc(N4CCOCC4)cc3)nc3ncccn23)cc1 | 139% (inactive)
O=C(O)CCNC(=O)c1ccc(Br)o1 | 72% (inactive)
N#C/C(=C/c1ccc(O)cc1)c1nc(-c2ccc(-c3ccccc3)cc2)cs1 | 9% (active)
COc1ccc(S(=O)(=O)N2CCN(c3ccccc3F)CC2)cc1-c1noc(C)n1 | 59% (inactive)
Cc1ccc(C)c(NC(=O)CSc2ncc(S(=O)(=O)c3ccc(C)c(Cl)c3)c(=O)[nH]2)c1 | 66% (inactive)
Cc1ccc(N2CNC(=O)c3c(C)cc(C)nc32)cc1 | 74% (inactive)
